# Source: PubChem BioAssay AID488908 (National Center for Advancing Translational Sciences (NCATS), 2010)
# Inconclusive results are not listed. Unmarked numbers belong to inactive results. Activity calls are given as the source filed them. The call rests on the fitted dose curve; in most records, active means well fitted inhibition curve with a large enough effect; inconclusive means small, poorly fitted or top-dose-only effect; inactive means flat fitted curve, though single readings scatter.
# Test: Secondary Assay for lipid storage modulators: Cytotoxcity for probe SAR
# Conditions: Drosophila S3 cells viability, CellTiter-Glo luminescence, 24 h, with oleic acid added (1 µL, 400 µM); series mostly up to 46.1 µM; activity change, negative = cytotoxicity: at the top concentration
# Source text: NIH Molecular Libraries Probe Production Centers Network [MLPCN] NIH Chemical Genomics Center [NCGC] MLPCN Grant: 1 R03 MH085686-01 Assay Submitter (PI): Beller, Mathias; Max-Planck-Institut fur Biophysikalische Chemie, Germany. NCGC Assay Overview: Storing lipids as a reservoir for energy or the anabolism of elementary metabolites is a common feature of probably all cells and is conserved from bacteria to humans. The universal cellular lipid storage organelle is the so-called lipid storage droplet (LD). Although ubiquitous, LDs share a simple structure composed of a hydrophobic core that harbors the storage lipids, which is shielded by a droplet-specific phospholipid monolayer to which proteins are attached. The current model of LD biogenesis involves an incorporation of the lipid core into the membrane leaflets of the endoplasmic reticulum (ER) followed by a subsequent budding-like maturation of a LD, which ultimately pinches off. Once released, LD volume can increase by localized lipogenesis or fusion of existing droplet. Storage lipids are re-mobilized enzymatically by lipase activity. Lipase regulation in the adipocyte is heavily studied and involves multiple components including catecholamine signaling, the LD-associated proteins Perilipin and comparative gene identification (CGI-58) and at least two lipases named hormone sensitive lipase (HSL) and adipocyte triglyceride lipase (ATGL). LD regulation outside of the adipocyte is poorly understood and only few components are known. However, there is an urgent need to learn more about ectopic fat depots as mislocalized storage of lipids, for example in the liver or muscle, is an eminent health problem associated with insulin resistance or the metabolic syndrome. We developed a laser-scanning cytometer assay to enable 1,536-well screening and combined the results of the small molecules screen with an RNAi database based on lipid storage. The compound was tested here for cytotoxcity using CellTiter-Glo.
# Assay Protocol Summary: Cytotoxcity assay was performed with embryonic Drosophila S3 cells (Bloomington Drosophila Genomics Resource Center [DGRC]). We dispensed 4 uL of cells at 1.25 x 10^6 cells/mL into Greiner solid white 1,536-well plates with a bottle-valve solenoid-based dispenser (Aurora) to obtain 5,000 cells/well. A total of 23 nL of compound solution of different concentrations were transferred to the assay plates using a Kalypsys pin tool equipped with a 1,536-pin array containing 10-nL slotted pins (FP1S10, 0.457-mm diameter, 50.8 mm long; V&P Scientific). One microliter of oleic acid (400 uM) was added, and the plate was lidded with stainless steel rubber gasket lined lids containing pinholes. After 24 hrs of incubation at 24 degrees Celsius and 95% humidity, 4 uL of CellTiter-Glo (Promega) was added to the wells. Luminescence was detected on the Perkin Elmer ViewLux.
Compound,Potency,"activity change, negative = cytotoxicity"
C[C@@H](NCCCc1cccc(C(F)(F)F)c1)c1cccc2ccccc12,28.1 µM (active),
O=C(Cc1cccs1)Nc1nc(-c2ccncc2)cs1,,-14.5%
COc1ccc(-c2csc(NC(=O)CSc3nnc(NC4CC4)s3)n2)cc1OC,,-10.9%
CCOc1ccc(CCNC(=O)c2ccc(N3N=C(C)CC3=O)cc2)cc1OCC,,-8.66%
CCOc1ccc(CCNC(=O)Cc2ccccc2)cc1OCC,,-6.12%
CC(=O)NCc1ccc(-c2csc(NC(=O)Cc3cccs3)n2)cc1,,-19.2%
CCOC(=O)C1CCN(C(=O)CNC(=O)Nc2ccccc2Cl)CC1,,2.28%
CCOc1ccc(CCNC(=O)c2cc3sccc3n2Cc2ccc(-n3cncn3)cc2)cc1OCC,,-25.9%
Cc1cc(NC(=O)Nc2ccc(N(C)C)cc2)c2cc(F)cc(F)c2n1,12.5 µM (active),
O=C(NC1CCCc2c1cnn2-c1cc(F)cc(F)c1)c1cccc2nccnc12 (stereo not given),,-6.12% [at 30.7 µM]
Cc1csc(NC(=O)CSc2ncc(-c3ccccc3)n2Cc2ccco2)n1,,-14.8%
CCOc1ccc(CCNC(=O)CN(C)C)cc1OCC,,1.74%
CCOC(=O)C1CCN(C(=O)C2(NC(=O)Nc3ccccc3Cl)CCC2)CC1,,-4.57%
O=C(NC1CCCc2c1cnn2-c1ccc(F)cc1F)c1ccsc1 (stereo not given),3.97 µM (active),
Cc1ccc(CC(=O)Nc2nc(-c3cccs3)cs2)cc1,,-7.37%
O=C(NCCc1ccc2c(c1)OCO2)c1cc2sccc2[nH]1,,-4.89% [at 30.7 µM]
CCOc1ccc(CCNC(=O)c2cccs2)cc1OCC,,-23.7%
COc1ccc(CCNC(=O)c2cc3sccc3n2Cc2ccccc2)cc1OC,,-27.8%
O=C(NC1CCCc2c1cnn2-c1ccc(F)cc1F)c1ccc(F)cc1 (stereo not given),14.1 µM (active),
O=C(NC1CCCc2c1cnn2-c1ccc(F)cc1F)c1cnon1 (stereo not given),,-12.7%

Compound,Potency,"activity change, negative = cytotoxicity"
CCOc1ccc(CCNC(=O)c2cnon2)cc1OCC,,2.21%
CCOC(=O)C1CCN(C(=O)C(C)(C)NC(=O)Nc2ccccc2Cl)CC1,,-7.62%
O=C(O)c1cccc(-c2noc(-c3ccccc3F)n2)c1,,-10.1%
CCOc1ccc(CCNC(=O)C2(c3ccccc3)CC2)cc1OCC,,-7.24%
CN(C)Cc1ccc(-c2nc3cccc4c3n2CCNC4=O)cc1,,-2.69%
COc1ccc(-c2cnc(SCC(=O)Nc3nc(C)cs3)n2Cc2ccco2)cc1,,-20.5% [at 30.7 µM]
O=C(O)CCc1ccc(NCc2cccc(Oc3ccccc3)c2)cc1,,-4.63%
Cc1cccc(Nc2nnc(SCC(=O)Nc3nc(-c4ccc(F)cc4)cs3)s2)c1,,-27.2%
CCOc1ccc(CCNC(=O)C2COc3ccccc3O2)cc1OCC (stereo not given),,-20.3%
O=C(NC1CCCc2c1cnn2-c1ccc(F)cc1F)C1CCCCN1 (stereo not given),,-10.8%
CN(C)CC(=O)NC1CCCc2c1cnn2-c1ccc(F)cc1F (stereo not given),,-8.45%
O=C(NCCc1ccc2c(c1)OCO2)c1cc2sccc2n1Cc1ccccc1,,-17.2%
O=C(NC1CCCCC1)NC1(C(=O)N2CCCC2)CCCCC1,,-9.55%
CCOc1ccc(CCNC(=O)c2csc(Br)n2)cc1OCC,,-18.6% [at 30.7 µM]
COc1cc(NC(=S)N2CCN(c3ccccn3)CC2)c(OC)cc1Cl,,-8.95%
COc1nc(-c2ccc3c(c2)OCO3)n(-c2ccc(NC(=O)CSc3ccccc3)cc2)n1,,-7.25%
Cc1cc(SCc2sc(-c3ccc(C(F)(F)F)cc3)nc2C)ccc1OCC(=O)O,,-12.1%
O=C(NCCc1ccc(O)c(O)c1)c1cc2sccc2n1Cc1ccccc1,,-15%
O=C(Cc1cccs1)Nc1nc(-c2ccc3c(c2)CCC3)cs1,,-15.7%
CCOc1ccc(CCNC(=O)c2ccccn2)cc1OCC,,-10.2%
